Source: PubChem BioAssay AID903 (National Center for Advancing Translational Sciences (NCATS), 2007)
Out of some 55,000 compounds screened, about 340 (0.62%) were called active. Inconclusive results (about 3%) are left out. Many of the other results were omitted from the sample, so actives are more common in it than they were. A number with no mark means an inactive call. Calls come from the whole dose curve; as a rule, active = well fitted cell-killing curve with a large enough effect; inconclusive = small, poorly fitted or top-dose-only effect; inactive = no such curve, though single readings can be large or run the other way.

Assay: qHTS Screen for Compounds that Selectively Target Cancer Cells with p53 Mutations: Cytotoxicity of p53 Null Cells at the Permissive Temperature; note: nearly all actives have a fitted effect of over 55% in size;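 for activity change, negative = cytotoxicity: 0% = DMSO only and -100% = full killing by 100 µM tamoxifen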
Conditions: H1299-neo p53 null cells, ATP luminescence, 24 h, 32C; series mostly up to 46.1 µM; activity change, negative = cytotoxicity: at the top concentration
Source text: NIH Chemical Genomics Center [NCGC] NIH Molecular Libraries Screening Centers Network [MLSCN] MLSCN Grant: 1 X01 MH079844-01 Assay Submitter (PI): Dr. SUN, YI, University of Michigan NCGC Assay Overview: Synthetic Lethal Screen for Compounds to Kill Cancer Cells with p53 Mutation. Tumor suppressor gene p53 serves as a major cellular barrier against tumorigenesis. […] The goal of this screening is to identify small molecule probes that selectively kill cancer cells with mutations in p53. This screening was carried out using two lines of H1299 lung cancer cells. The H1299-p53 A138V line express a temperature sensitive p53 mutant (p53ts) in which the mutant p53 protein (A138V) is in the mutant confirmation when grown at 39C (the nonpermissive temperature) and in the wild type conformation when grown at 32C (the permissive temperature). A H1299-neo line (p53 null) grown at both 39C and 32C were used as counter-screens to filter out false positive associated with temperature shifting. The small molecular compounds that selectively target mutant p53-containing cancer cells were selected as candidate probes for further study. A cytotoxicity assay based on the measurement of ATP contents in cells was used in this screen. Concentration-responses of all the compounds in the library collection were determined in qHTS using the cell lines and temperature conditions as above.
NCGC Assay Protocol Summary: Both the H1299-p53A138V and H1299-neo cell lines were provided by Dr.Yi Sun, a PI at the University Michigan. The cells were maintained and cultured at 37C. The resuspended frozen cells were used to plate the cells in the 1536-well assay plates at a density of 600 cells per well in 5 ul medium. The assay plates with the cells were incubated at 37C for 16 to 30 hours before the experiments. The library compounds in DMSO solution were added to the cells in assay plates and incubated 24 hours at 39C (for mutant p53 conformation) or 32C (for normal p53 conformation as control). An ATP_lite assay kit (PerkinElmer) was used to determine the cell viability. Tomaxifen (100uM) was used as the positive control for cell killing. Data were normalized to the controls for basal activity (DMSO only) and 100% killing (100uM tamoxifen). AC50 values were determined from concentration-response data modeled with the standard Hill equation. P53 assay protocol: 1. Reagent; 5 uL H1299-p53A138V or H1299-neo cell cells/well 2. Time; overnight; 37C incubation 3. Compounds; 23 nL; 5.9 nM to 46 uM 4. Controls; 23 nL; Tamoxifen 100 uM 5. Time; 24 hr; 32C incubation 6. Reagent; 3 uL; ATP_Lite reagent 7. Time; 20 min; Room Temperature 8. Detection; Luminescence; Viewlux plate reader Keywords: p53, synthetic lethal, cancer, cell viability, cytotoxicity, H1299 cell line, luminescence, MLSMR, MLSCN, NIH Roadmap, qHTS, NCGC
Potency is the fitted concentration of half-maximal effect.

SMILES | activity change, negative = cytotoxicity | Potency
CN(C)CCCNC(=S)NCc1ccc(Cl)cc1 | -7.09% (inactive) | 
Cc1ccccc1CSc1nc(-c2ccccc2)nc2c1Cc1c(CO)cnc(C)c1O2 | -0.829% (inactive) | 
Cc1cccc(NC(=O)Cn2cc(S(=O)(=O)Cc3ccccc3Cl)c3ccccc32)c1 | 0.404% (inactive) | 
Cn1c(=O)cc(OCC(=O)N2CCN(c3ccccc3F)CC2)c2ccccc21 | -5.26% (inactive) | 
Cc1cccc(-c2nnc(SCC(=O)N3CCCc4ccccc43)o2)c1 | 1.58% (inactive) | 
Cc1ccc2[nH]cc(CCCN3C(=O)c4ccccc4C3=O)c2c1 | -13.4% (inactive) | 
CCN(CC)S(=O)(=O)c1nnc(NC(=O)COc2ccccc2Cl)s1 | -17.3% (inactive) | 
COc1ccc(NC(=O)c2ccco2)cc1NC(=O)c1ccc(C#N)cc1F | -5.82% [at 9.22 µM] | 
CCN(Cc1ccccc1)C(=O)c1cn(-c2cccc(OC)c2)c(=O)c2ccccc12 | 3.16% (inactive) | 
CCC1(C)CC(=O)c2c(ccc3oc(C(=O)Nc4ccc(C(C)=O)cc4)c(C)c23)O1 (stereo not drawn) | -21.6% (inactive) | 
COc1ccc(NC(=O)Nc2cccc(-c3noc(C)n3)c2)cc1 | -14.2% (inactive) | 
Clc1ccc(-n2nnnc2-c2cnc(-c3ccccn3)nc2-c2cccs2)cc1 | 18% (inactive) | 
COc1ccc(C(=O)COC(=O)CCCC(=O)Nc2cc(C(F)(F)F)ccc2Cl)cc1 | 2.12% (inactive) | 
O=C(COc1nc2ccccc2nc1N1CCOCC1)NCC(F)(F)F | -4.1% (inactive) | 
Cc1nn2c(=O)cc(COC(=O)c3cccc(NC(=O)COc4ccccc4Cl)c3)nc2s1 |  | 12.6 µM (active)
COc1cccc(CNC(=O)C(NS(=O)(=O)c2ccc3nc(C)sc3c2)C(C)C)c1 (stereo not drawn) | -7.22% (inactive) | 
CCC(=O)N1CCc2cc(S(=O)(=O)CCC(=O)N3CCN(c4ccccc4F)CC3)ccc21 | 9.11% (inactive) | 
Cc1ccc2nc3c(cc(C(=O)NC4CCCCC4)c(=N)n3C(C)C)c(=O)n2c1 | 2.45% (inactive) | 
CCc1nc2ccc(C(=O)N3CCN(c4cc(Cl)ccc4C)CC3)cc2nc1CC | 16.6% (inactive) | 
CCCCOc1ccc(CN2C(=O)C(=O)c3cc(Br)cc(C)c32)cc1OC |  | 35.5 µM (active)
COc1ccc(-c2cc(C(=O)Nc3sc4c(c3C(N)=O)CCCC4)no2)cc1 | 0.619% (inactive) | 
Cc1ccc(NC(=S)NC(=O)/C=C/c2ccc(Cl)cc2)cc1 | 0.296% (inactive) | 
COc1ccc(N2CCN(c3nc(-c4ccccc4F)nc4ccccc34)CC2)cc1 | 13.6% (inactive) | 
O=C(NC1CCCCC1)c1ccc2c(c1)N(Cc1ccc(Cl)cc1)C(=O)c1ccccc1S2=O (stereo not drawn) | -5.35% (inactive) | 

SMILES | activity change, negative = cytotoxicity | Potency
O=C(Cc1c[nH]c2ccccc12)N/N=C/c1cccc(F)c1 | -18.8% (inactive) | 
Cc1ccc(CCNC(=O)C2CCN(c3nnc(-n4cccc4CNc4ccc(C)cc4)s3)CC2)cc1 | 21.3% (inactive) | 
COc1ccc(-c2csc(-c3c(N)c(C(=O)c4ccc(OC)c(OC)c4)n4ccccc34)n2)cc1 | 6.12% (inactive) | 
O=C(CCC(=O)N1CC2CCCN2c2ccccc21)NCc1ccccc1Cl (stereo not drawn) | -2.37% (inactive) | 
CCOC(=O)c1ccc(NC(=O)C2CC(=O)NC(=Nc3ccc(C)c(C)c3)S2)cc1 (stereo not drawn) | -12.3% (inactive) | 
CC(=O)Nc1cc(C(=O)NCc2ccc(F)cc2)ccc1Sc1ccc(F)cc1 | -7.84% (inactive) | 
CC(C)C(OC(=O)c1cccs1)C(=O)NC1CCCCC1 (stereo not drawn) | -5.17% (inactive) | 
CC1CCCN(Cc2c(O)ccc3c(=O)c(Oc4ccc(C(C)(C)C)cc4)c(C(F)(F)F)oc23)C1 (stereo not drawn) | -2.32% (inactive) | 
COc1ccccc1N1CCN(C(=O)C2CCN(S(=O)(=O)c3c(C)noc3/C=C/c3ccc(C)cc3)CC2)CC1 | 8.32% (inactive) | 
COc1ccc(C(=O)NCC(c2ccc(N(C)C)cc2)N2CCc3ccccc32)c(OC)c1 (stereo not drawn) | 0.255% (inactive) | 
Cc1ccc(CNC(=O)CCC(=O)N2CC(C)Sc3ccccc32)cc1 (stereo not drawn) | 0.966% (inactive) | 
COc1ccc(C(=O)OCC(=O)NC(=O)CCSc2ccccc2)cc1 | -8.99% (inactive) | 
COc1cccc(C(=O)NCC(=O)OCc2cc(=O)n3ccsc3n2)c1 | -11.1% (inactive) | 
COc1ccccc1C1C(C(=O)N2CCCCC2)=C(C)Nc2nc3ccccc3n21 (stereo not drawn) | 12.2% (inactive) | 
Cc1ccc(CSc2nc3cccnc3n2Cc2ccc(C(=O)NC3CC3)cc2)cc1 |  | 2.51 µM (active)
CCOC(=O)c1c(C)[nH]c(C)c1S(=O)(=O)N1CCC(C(=O)Nc2ccc(C)c(Cl)c2)CC1 | -10.5% (inactive) | 
COc1ccc(NC(=O)CSc2nc3ncccc3[nH]2)c(OC)c1 | -12.6% (inactive) | 
N#C/C(=C\c1ccccc1F)c1nc2ccccc2c(=O)[nH]1 | -2.22% (inactive) | 
COc1cc(C(=O)Nc2ccc(OCc3cc(=O)n4cc(C)sc4n3)cc2)cc(OC)c1OC | -1% (inactive) | 
Cc1cc(OCC(=O)Nc2ncn[nH]2)c(C)c(C)c1Br | 1.71% (inactive) | 
Cc1ccc(CSCC(N)C(=O)O)cc1 (stereo not drawn) | -2.48% (inactive) | 
COC(=O)c1ccc(NC(=O)c2cnn(-c3ccc(Cl)cc3)c2C2CCN(C(=O)OC(C)(C)C)CC2)cc1 | 16.5% (inactive) | 
O=C(Nc1nc2c(s1)CCCC2)c1ccccc1F |  | 6.31 µM (active)
Cc1nnc(N2CCC(C(=O)Nc3ccc(F)cc3)CC2)c2nn(-c3ccc(Cl)cc3)c(C)c12 | 12.4% (inactive) | 
